AmpC inh detg = blocks E. coli AmpC beta-lactamase in detergent assay; P00811; AmpC hydrolysis of nitrocefin, absorbance 480 nm, 0.01% Triton; Potency, µM (top dose mostly 114 µM), without a hit: at the top dose activity change, negative = inhibition, usual class: inhibitors; 370,000 tested, 0.041% active; AID 485294;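 also: 0% = no-compound wells and -100% = no-enzyme wells; nearly all actives have a fitted effect of over 25% in size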
Target sequence (P00811 whole entry, looked up): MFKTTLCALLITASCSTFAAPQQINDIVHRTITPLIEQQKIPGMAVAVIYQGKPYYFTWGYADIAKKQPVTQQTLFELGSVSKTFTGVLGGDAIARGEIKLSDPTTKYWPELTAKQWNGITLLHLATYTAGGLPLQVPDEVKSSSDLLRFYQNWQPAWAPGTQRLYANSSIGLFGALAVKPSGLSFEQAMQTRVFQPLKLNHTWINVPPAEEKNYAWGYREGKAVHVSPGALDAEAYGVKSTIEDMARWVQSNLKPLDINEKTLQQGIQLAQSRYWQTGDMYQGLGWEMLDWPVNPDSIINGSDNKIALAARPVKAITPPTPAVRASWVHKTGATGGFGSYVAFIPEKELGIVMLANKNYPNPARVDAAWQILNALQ
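20 mM phosphate pH 7.0 + 0.01% (detergent screen) or 0.0001% Triton X-100; 5.3 nM AmpC reagent; cpd preinc 15 min RT; nitrocefin (800 uM stock) to start; A480 q20 s × 4 min; Activity was normalised to no-enzyme and no-compound control wells.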
SARS PLpro yeast = inhibitors of SARS-CoV papain-like protease in yeast; 330,000 tested, 0.19% active; S. cerevisiae expressing SARS-CoV PLpro, growth rescue; AID 485353; Potency, µM (doses to about 32.9 µM), for the others: top-dose activity, positive = growth rescue, hits mostly activators; calls by dose curve; also: 0% is about no effect; nearly all actives have a fitted effect of over 55% in size
AmpC no deterg = inhibitors of E. coli AmpC beta-lactamase without detergent | P00811 | AmpC nitrocefin hydrolysis, absorbance 480 nm, 0.0001% Triton | Potency, µM (top dose mostly 57.1 µM), for the others: at the top dose activity change, negative = inhibition, actives largely listed as inhibitors | 330,000 tested, 0.52% active;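 also: plate controls were no compound for no effect and no enzyme for full effect; nearly all actives have a fitted effect of over 20% in size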
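AmpC (5.3 nM in the dispensed reagent) in 20 mM phosphate pH 7.0 with 0.01% (detergent screen) or 0.0001% Triton X-100 was preincubated with compounds for 15 min at room temperature. Nitrocefin was then added from an 800 uM solution, and hydrolysis was followed at 480 nm.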
FBPA Giardia inh = blocks Giardia fructose-bisphosphate aldolase activity. purified Giardia FBPA. Potency, µM (doses to about 59.6 µM), inactives show top-dose activity, negative = inhibition, actives largely listed as inhibitors. 290,000 tested, 0.71% active. AID 2451; also: % is scaled to controls: 0 for no effect and ±100 for the full control effect; nearly all actives have a fitted effect of over 55% in size
Target sequence (A8B2U2 whole entry, looked up): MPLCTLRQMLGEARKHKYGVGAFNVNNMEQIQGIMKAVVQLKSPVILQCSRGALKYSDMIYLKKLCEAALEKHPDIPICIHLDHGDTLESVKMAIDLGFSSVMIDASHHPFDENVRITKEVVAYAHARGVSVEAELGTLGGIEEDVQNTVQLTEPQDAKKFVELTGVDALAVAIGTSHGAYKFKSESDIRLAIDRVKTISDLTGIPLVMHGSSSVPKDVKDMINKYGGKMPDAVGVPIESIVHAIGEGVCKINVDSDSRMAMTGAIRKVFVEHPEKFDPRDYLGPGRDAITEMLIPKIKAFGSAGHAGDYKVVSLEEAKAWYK
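Giardia FBPA (40 nM reagent) was preincubated 10 min at RT with compound (up to 57.5 uM final), then substrate plus GAPDH/TPI/NAD/arsenate coupling system with diaphorase/resazurin was added; resorufin fluorescence (525/598 nm) was read after 20 min.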
NS1 function inh = blocks influenza NS1 protein function. Potency, µM (titrated, usually from 46.1 µM), for the others: at the top dose activity, positive = more growth. 270,000 tested, 0.4% active. AID 2326; calls by dose curve; also: actives are rising curves; nearly all actives have a fitted effect of over 50% in size
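Recovery from NS1-induced slow growth read by OD600 in budding yeast switched to galactose assay medium (pH 6.0, -URA) at 1:100 dilution. Compound 23 nl per well; the matching strain lacking NS1 serves as control.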
Starred values were filed as active, the others as inactive; [ ] = remark or other dose. In the library only some 1.4% were active in any assay of this set; here they are far more common. Unless noted, calls follow the shape of the dose curve; as a rule, active = well fitted curve in the direction sought with a large enough effect; inconclusive = small, poorly fitted or top-dose-only effect, or another doubt; inactive = no such curve, though single readings can be large; an effect the other way counts as inactive or inconclusive. Potency is read from the fitted curve at half-maximal effect.

How did Cc1nn(-c2ccccc2)c(Cl)c1C1C(C#N)=C(N)Oc2c1c(=O)oc1ccccc21 (stereo not given) do in these assays?
AmpC inh detg: -7%; SARS PLpro yeast: 2%; AmpC no deterg: -8%; FBPA Giardia inh: 4%; NS1 function inh: 0%

Results for N#CC1=C2SCN(Cc3ccccc3)CN2C(=O)CC1c1ccc2c(c1)OCO2 (stereo not given) ?
AmpC inh detg: 1%; SARS PLpro yeast: 3%; AmpC no deterg: -53%; FBPA Giardia inh: 0.89µM*; NS1 function inh: -100%

What do the screens show for `C[C@H](NC(=O)c1ccccc1)C(=O)OCC(=O)Nc1ccc2c(c1)OCO2`?
AmpC inh detg: 0%; SARS PLpro yeast: 4%; AmpC no deterg: 3%

What do the screens show for `COc1ccc(-c2nc(C(=O)O)cs2)cc1OC`?
AmpC inh detg: 2%; SARS PLpro yeast: 0%; AmpC no deterg: -7%; FBPA Giardia inh: -11%

What do the screens show for `Oc1ccc(/C=N/N(Cc2ccccc2)c2ccccc2)c(O)c1O`?
AmpC inh detg: -3%; SARS PLpro yeast: 16%; AmpC no deterg: 18µM*; FBPA Giardia inh: inconclusive

Results for CCOc1ccc(NC(=O)c2cc3c(C)nc4ccccc4c3o2)cc1 ?
AmpC inh detg: inconclusive; SARS PLpro yeast: -7%; AmpC no deterg: 5µM*; FBPA Giardia inh: 4%; NS1 function inh: 1%

What do the screens show for `Cc1cc(C)cc(NS(=O)(=O)c2ccc(NC(=S)NC(=O)c3ccc(Br)o3)cc2)c1`?
AmpC inh detg: -5%; SARS PLpro yeast: 4%; AmpC no deterg: -32%; FBPA Giardia inh: -24%; NS1 function inh: 12%

How did Cc1cc([N+](=O)[O-])nn1Cc1ccc(C(=O)N/N=C/c2ccc(F)cc2)cc1 do in these assays?
AmpC inh detg: 0%; SARS PLpro yeast: -1%; AmpC no deterg: -29%; FBPA Giardia inh: 2%; NS1 function inh: 4%

Results for CN=C1C([N+](=O)[O-])=CC=C2C1=NC1(CCCCC1)N2O ?
AmpC inh detg: 12%; SARS PLpro yeast: -6%; AmpC no deterg: -40%; FBPA Giardia inh: 5µM*; NS1 function inh: 11%

Results for COc1cc2ncnc(NCc3ccc(C)cc3)c2cc1OC ?
AmpC inh detg: -1%; SARS PLpro yeast: 2%; AmpC no deterg: 83%; FBPA Giardia inh: -3%; NS1 function inh: 12%

Results for O=C(Cc1nc2ccccc2[nH]1)N/N=C/c1ccccc1 ?
AmpC inh detg: -5%; SARS PLpro yeast: -3%; AmpC no deterg: -26%; FBPA Giardia inh: 1%; NS1 function inh: inconclusive

What do the screens show for `O=C(O)c1cc(O)c2c(c1)[C@@H]([C@H]1c3cc(C(=O)O)cc(O)c3C(=O)c3c(O[C@@H]4O[C@H](CO)[C@@H](O)[C@H](O)[C@H]4O)cccc31)c1cccc(O[C@@H]3O[C@H](CO)[C@@H](O)[C@H](O)[C@H]3O)c1C2=O`?
SARS PLpro yeast: -1%; AmpC no deterg: 1.3µM*

What do the screens show for `COc1cc(CNc2ccc(O)cc2)cc(Br)c1OCc1ccccc1F`?
AmpC inh detg: -4%; SARS PLpro yeast: -18%; AmpC no deterg: -24%; FBPA Giardia inh: 16µM*; NS1 function inh: -23%

How did CCOC(=O)NNc1ccc2nonc2c1[N+](=O)[O-] do in these assays?
AmpC inh detg: -5%; SARS PLpro yeast: -7%; AmpC no deterg: -29%; FBPA Giardia inh: 7.1µM*; NS1 function inh: -35%

What do the screens show for `CCOc1ccccc1OCC(=O)Oc1ccc(C)c(C)c1`?
AmpC inh detg: inconclusive; SARS PLpro yeast: 4%; AmpC no deterg: -13%; FBPA Giardia inh: 11%; NS1 function inh: -21%

What do the screens show for `COc1cc(O)c(C(=O)O)c(CCc2ccccc2)c1`?
SARS PLpro yeast: -22%; AmpC no deterg: -24%

How did S=C(NCc1cccs1)Nc1cccc(Cl)c1Cl do in these assays?
AmpC inh detg: 7%; SARS PLpro yeast: inconclusive; AmpC no deterg: -19%; FBPA Giardia inh: -6%; NS1 function inh: 5%

What do the screens show for `CCOc1ccc2c(c1)n([O-])c1c([n+]2=O)CCCC1`?
AmpC inh detg: 6%; SARS PLpro yeast: 6%; AmpC no deterg: -21%; FBPA Giardia inh: 14µM*; NS1 function inh: -7%

What do the screens show for `O=[N+]([O-])c1cccc(Cl)c1NCCNc1ncc(C(F)(F)F)cc1Cl`?
AmpC inh detg: -10%; SARS PLpro yeast: 1%; AmpC no deterg: -23%; FBPA Giardia inh: 2%; NS1 function inh: 8%

Results for Cc1ccc(C(=O)Nc2cc(Cl)ccc2-n2cncn2)s1 ?
AmpC inh detg: -17%; SARS PLpro yeast: -20%; AmpC no deterg: -23%

What do the screens show for `CC1CCN(C(=O)C(Cc2ccccc2)n2cccc2)CC1` (stereo not given)?
AmpC inh detg: inconclusive; SARS PLpro yeast: 2%; AmpC no deterg: 10µM*; FBPA Giardia inh: 5%; NS1 function inh: -7%

What do the screens show for `Cc1ccc(NC(=O)Cn2nc(-c3ccccc3)nc(Cc3ccc(Cl)cc3)c2=O)cc1`?
AmpC inh detg: 4%

Results for NS(=O)(=O)c1cccc(NC(=O)COC(=O)Cc2ccc(S(=O)(=O)N3CCCCC3)s2)c1 ?
AmpC inh detg: -5%; SARS PLpro yeast: 5%; AmpC no deterg: 32µM*; FBPA Giardia inh: -10%

What do the screens show for `COc1ccc(S(=O)(=O)CCC(=O)N2CC(=O)N(CCc3ccccc3)C(=O)C2)cc1`?
AmpC inh detg: -1%; SARS PLpro yeast: 1%; AmpC no deterg: 26%; FBPA Giardia inh: 0%; NS1 function inh: -21%

What do the screens show for `O=C(N/N=C/C(Br)=C/c1ccccc1)c1cc(-c2ccco2)[nH]n1`?
AmpC inh detg: 2%; SARS PLpro yeast: -3%; AmpC no deterg: 20µM*; FBPA Giardia inh: -4%; NS1 function inh: 0%

How did Cc1cccc(NC(=O)COc2coc(CN3CCc4ccccc4C3)cc2=O)c1 do in these assays?
AmpC inh detg: 0%; SARS PLpro yeast: 0%; AmpC no deterg: 21%

Results for O=c1[nH][nH]c2cc(=O)n(-c3cccc(C(F)(F)F)c3)nc12 ?
AmpC inh detg: 2%; SARS PLpro yeast: 0%; AmpC no deterg: 20µM*; FBPA Giardia inh: -3%

What do the screens show for `CC(=O)Nc1ccc(/C(C)=N/Nc2nc(N3CCOCC3)nc(N3CCOCC3)n2)cc1`?
AmpC inh detg: 9%; SARS PLpro yeast: 1%; AmpC no deterg: -4%; FBPA Giardia inh: 2%

How did CCc1ccc2oc(C(=O)Nc3sc4c(c3C(=O)NC)CCCC4)cc(=O)c2c1 do in these assays?
AmpC inh detg: -6%

What do the screens show for `CC(CCC(=O)Nc1nncs1)C(=O)O` (stereo not given)?
AmpC inh detg: inconclusive; SARS PLpro yeast: -1%; AmpC no deterg: -1%; FBPA Giardia inh: 0%; NS1 function inh: inconclusive

Results for CCOC(=O)Cn1c(=O)oc2cc(S(=O)(=O)NCCc3ccc(C)cc3)ccc21 ?
AmpC inh detg: inconclusive; SARS PLpro yeast: 6%; AmpC no deterg: 10µM*; FBPA Giardia inh: -6%; NS1 function inh: -10%

Screening data as filed in PubChem.
